# Hit rate of the full screen: of about 39,000 compounds, about 3,300 (8.5%) were called active. Shown is part of a subset that was picked to be rich in actives.
# Test system: HepG2
# Assay: cytotoxicity call (relative viability < 0.9)
# Details: 10 µM
row,Compound,cytotoxicity call
1,C[C@@H]1CN([C@@H](C)CO)C(=O)c2c(c3ccccc3n2C)-c2ccccc2CO[C@@H]1CN(C)C(=O)Nc1ccccc1,inactive
2,C[C@@H]1CN([C@@H](C)CO)C(=O)c2cc(NC(=O)C3CC3)ccc2O[C@@H]1CN(C)S(=O)(=O)c1cn(C)cn1,inactive
3,C[C@@H]1CN([C@@H](C)CO)C(=O)c2cccc(NC(=O)Nc3ccc(C(F)(F)F)cc3)c2O[C@@H]1CN(C)Cc1ccc2c(c1)OCO2,active
4,C[C@@H]1CCCCO[C@H](CN(C)C(=O)c2ccccc2)[C@H](C)CN([C@@H](C)CO)C(=O)c2cc(NC(=O)Nc3cccc4ccccc34)ccc2O1,inactive
5,Cc1ccc(-c2ccc3c(c2)O[C@@H](CN(C)C(=O)Nc2ccc(C(F)(F)F)cc2)[C@@H](C)CN([C@H](C)CO)S3(=O)=O)cc1,active
6,Cc1cc(C=Cc2ccc3cc(N(C)C)ccc3[n+]2C)c(C)n1-c1ccccc1.O=C([O-])c1cc2ccccc2c(Cc2c(O)c(C(=O)O)cc3ccccc23)c1O,active
7,C[C@H]1CN([C@@H](C)CO)C(=O)Cc2cc(NS(C)(=O)=O)ccc2O[C@H]1CN(C)Cc1ccc(C(=O)O)cc1,inactive
8,CCNC(=S)N1CCCC[C@@H]1CO,inactive
9,C[C@@H]1CN([C@@H](C)CO)C(=O)CCCn2cc(nn2)CO[C@H]1CN(C)S(=O)(=O)c1ccc2c(c1)OCCCO2,inactive
10,COc1cccc(S(=O)(=O)N2C[C@H](O)COC[C@@H]3O[C@H](CC(=O)N4CCN(c5ccccc5)CC4)CC[C@H]32)c1,inactive
11,C[C@H]1[C@H]([Si](C)(C)F)[C@@H](CCO)O[C@]12C(=O)N(Cc1cccc(N3C(=O)c4ccccc4Oc4ccccc43)c1)c1ccccc12,inactive
12,O=C(O)[C@@H]1CCCC[C@@H]1C(=O)N1CCc2ccccc2[C@H]1CN1C(=O)c2ccccc2C1=O.O=C(O)[C@H]1CCCC[C@@H]1C(=O)N1CCc2ccccc2[C@H]1CN1C(=O)c2ccccc2C1=O,inactive
13,COc1cc(C[C@H]2CO[C@H](c3ccc(O)c(OC)c3)[C@@H]2CO[C@H]2O[C@@H](CO)[C@@H](O)[C@@H](O)[C@@H]2O)ccc1O,active
14,O=C(O)c1cc(=O)c2ccccc2o1,inactive
15,CCN(CC)C(=O)C(C#N)=Cc1cc(O)c(O)c([N+](=O)[O-])c1,inactive
16,Cc1ccc(S(=O)(=O)N(C)C[C@H]2OCCCC[C@H](C)Oc3ccc(NC(=O)C4CCCCC4)cc3C(=O)N([C@@H](C)CO)C[C@H]2C)cc1,inactive
17,C[C@@H]1CN([C@@H](C)CO)C(=O)c2cc(NC(=O)NC3CCCCC3)ccc2O[C@@H]1CN(C)Cc1ccc(-c2ccccc2)cc1,active
18,C[C@H](CO)N1C[C@H](C)[C@H](CN(C)Cc2ccc(C(F)(F)F)cc2)Oc2c(NC(=O)Nc3ccc(F)cc3)cccc2C1=O,inactive
19,COc1ccc(NC(=O)N2C[C@H](O)COC[C@@H]3O[C@H](CC(=O)NC4Cc5ccccc5C4)CC[C@H]32)cc1,inactive
20,O=C(C[C@H]1C[C@@H]2c3cc(NC(=O)NC4CCCC4)ccc3O[C@@H]2[C@@H](CO)O1)NCCN1CCCCC1,inactive

# Reference: the antibiotic and cytotoxicity screens of Wong et al. (2023)
